Results filed as inconclusive are left out. The source made the active and inactive calls. Unless noted, the call rests on the fitted dose curve; in most records, active means well fitted curve in the direction sought with a large enough effect; inconclusive means small, poorly fitted or top-dose-only effect, or another doubt; inactive means no such curve, though single readings can be large; an effect the other way counts as inactive or inconclusive.
Columns and labels:
[1] = AP1 Signaling Pathway (AID 357; active means well fitted curve in either direction with a large enough effect, not every such curve was filed as active;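 further: ME-180 reporter cells stimulated with EGF at its EC50 level; on the % scale 0 is the no-effect control and ±100 the full control effect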); conditions: ME-180 AP-1-bla reporter, EGF-induced, beta-lactamase ratio, 5 h; at 17.2 µM (top of the series) unless noted
In short: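 Modulation of EGF-driven AP-1 transcription was assessed with a beta-lactamase reporter in ME-180 cells. Compound and EC50 EGF were co-incubated 5 hours at 37 °C before 2.5-hour CCF4 loading at room temperature and dual-emission reading.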

[2] = molecular target: Glucocorticoid receptor (Homo sapiens) (UniProt P04150); assay: GR-GFP Redistribution (AID 450;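 active means compounds whose dose series gives a full or clear partial fitted curve of increased nuclear translocation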; further: potency means the concentration at half of the fitted maximal effect)
[3] = qHTS Assay for Identification of Small Molecule Agonists for Hypoxia Response Element Signaling Pathway (AID 914; active means well fitted activation curve with a large enough effect in the signal ratio, with a control signal flat, not every such curve was filed as active; the % refers to the signal ratio; further: potency means the concentration at half of the fitted maximal effect; on activation: % of control where 0% means no effect); conditions: ME-180 HRE-bla reporter, beta-lactamase ratio, CoCl2, 17 h; activation: active compounds read high
In short: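 HRE-bla ME-180 assay for agonist-like enhancement of an EC50 CoCl2 stimulus: 17 h at 37 degrees Celsius, CCF4 for 2.5 h, ratiometric 460/530 nm signal converted to %Activity and fitted to AC50.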

[4] = molecular target: Cytochrome P450 1A2 (Homo sapiens) (UniProt P05177); assay: p450-cyp1a2 (AID 410; calls by dose curve; further: potency means the concentration at half of the fitted maximal effect;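 on activity change, negative = inhibition: -100% = full effect of reference inhibitor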)
In short: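 Inhibition was calculated relative to 57 uM furafylline (full inhibition). The reaction used human CYP1A2 at 20nM with Luciferin-ME at its Km, 100uM, driven by an NADPH-regenerating system for 60 min at room temperature.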

[5] = NFAT Signaling Pathway (AID 444; active means well fitted curve in either direction with a large enough effect, not every such curve was filed as active;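 further: carbachol stimulus at about its EC50 of 1 µM final; on the % scale 0 is the no-effect control and ±100 the full control effect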); conditions: Jurkat NFAT-bla M1, carbachol, beta-lactamase ratio, 5 h; at 17.2 µM (top of the series) unless noted
In short: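 Jurkat cells carrying an NFAT-driven β-lactamase reporter and co-transfected muscarinic M1 receptor were treated with compound plus carbachol (1 uM final, an EC50 level) for 5 h at 37 °C. CCF4 loading followed for 1 h at RT; 460/530 nm ratio gave %activity.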

[6] = Stat Signaling Pathway (AID 446; active means well fitted curve in either direction with a large enough effect, not every such curve was filed as active;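 further: ME-180 cervical cancer cells given 40 pM IL-6 alongside compound; SIE-controlled beta-lactamase reporter measured as 460/530 nm FRET emission ratio; on the % scale 0 is the no-effect control and ±100 the full control effect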); conditions: ME-180 SIE beta-lactamase reporter, IL-6 stimulated, 5 h; at 17.2 µM (top of the series) unless noted
In short: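 Screening format detects activators and inhibitors alike: ME-180 SIE-bla cells stimulated at 40 pM IL-6 for 5 hrs with compound, then dual-emission beta-lactamase read at 405 nm excitation.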

[7] = molecular target: Glucocorticoid receptor (Homo sapiens) (UniProt P04150); assay: GR-EFC Redistribution (AID 451; calls by dose curve; further: potency means the concentration at half of the fitted maximal effect); conditions: CHO-K1 GR-EFC translocation, beta-gal luminescence, 2 h
In short: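 CHO-K1 cells stably expressing nuclear-localized β-gal enzyme acceptor and GR fused C-terminally to the enzyme donor fragment; ligand-driven nuclear translocation restores β-gal by complementation. Compounds titrated up to 46 uM final, 2 h at 37 °C; luminescence read.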

[8] = molecular target: 3',5'-cyclic-AMP phosphodiesterase 4B (Homo sapiens) (UniProt Q07343); assay: qHTS Assay for Inhibitors of PDE-IV (AID 607; active means well fitted activation curve with a large enough effect in the main read-out, with a control signal flat, not every such curve was filed as active; further: % of control where 0% means no effect)
In short: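 The readout is membrane depolarisation from a cAMP-sensing CNG channel, detected with a potential dye at ex 535/em 590. Cells were HEK293-derived (endogenous PDE-IV) at 1000 cells/well, titrated up to 22.9 uM final.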

[9] = molecular target: Guanine nucleotide-binding protein G(i) subunit alpha-1 (Homo sapiens) (UniProt P63096); assay: qHTS Assay for Inhibitors of RGS12 GoLoco Motif Activity (Green Fluorophore) (AID 879);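 further: 0% = labeled peptide with Gαi1 and full inhibition = labeled peptide alone without protein; negative values mean loss of peptide binding seen as reduced polarization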
In short: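 Fluorescence polarization assay: 50 nM Gαi1 with 10 nM FITC-labeled RGS12 GoLoco peptide in 10 mM Tris pH 7.5, 150 mM NaCl, 0.1 mM GDP, 0.05% NP40, 10 min at room temperature with compound.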

[10] = molecular target: Cytochrome P450 3A4 (Homo sapiens) (UniProt P08684); assay: qHTS Assay for Activators of Cytochrome P450 3A4 (AID 885); further: nearly all actives have a fitted effect of over 65% in size
In short: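 Steps: enzyme/substrate mix dispensed; compound added, 10 min RT; NADPH regeneration solution added, 60 min RT; luciferin detection buffer stops reaction; 20 min later luminescence measured.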

[11] = qHTS Assay for Identification of Small Molecule Agonists for Thrombopoietin (TPO) Signaling Pathway (AID 917); further: potency means the concentration at half of the fitted maximal effect
In short: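 Murine Ba/F3 cells expressing human TPO receptor and GPIIb-promoter luciferase, IL-3-starved overnight, given compound plus TPO at 26 pM (EC50). After 24 h at 37 C, 5% CO2, luminescence read.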

[12] = molecular target: Muscarinic acetylcholine receptor M1 (Rattus norvegicus) (UniProt P08482); assay: qHTS Assay for Antagonists of Acetylcholine Muscarinic M1 Receptor: Measurement of IP-One Response (AID 944); further: nearly all actives have a fitted effect of over 75% in size
In short: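 Steps: plate transfected CHO-M1 cells overnight; add test compound, 10 min; add carbachol (200 nM, EC80) in stimulation buffer with LiCl; incubate 30 min; add labelled IP1 tracer and anti-IP1 antibody in lysis buffer; read HTRF after 10 min.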

[13] = molecular target: Pyruvate kinase (Leishmania mexicana) (UniProt Q27686); assay: qHTS Validation Assay for Inhibitors of Leishmania Mexicana Pyruvate Kinase (AID 945); further: potency means the concentration at half of the fitted maximal effect;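 on activity change, negative = inhibition: 0% = DMSO only neutral control wells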
In short: (§1)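 Eight-point qHTS titrations; enzyme 0.2 nM LmPYK (E451W mutant); substrates 0.5 mM PEP, 0.1 mM ADP; 7 mM MgCl2; 1 h room temperature; PKLight luminescence normalized to neutral control.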

[14] = molecular target: Pyruvate kinase PKM (Homo sapiens) (UniProt P14618); assay: qHTS Assay for Inhibitors of Human Muscle Pyruvate Kinase (AID 958)
In short: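 Screening used highly purified human pyruvate kinase M2 under submaximal activity, with PEP at its Km and ADP below Km. After an hour at room temperature, ATP was read by luciferase luminescence.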

[15] = molecular target: Alpha-galactosidase A (Homo sapiens) (UniProt P06280); assay: Counterscreen for Glucocerebrosidase Inhibitors: qHTS Assay for Human alpha-Galactosidase at pH 4.5 (AID 992); further: 0% is about no effect
In short: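 Concentration-response curves (0.7 nM to 77 uM final) were modeled with the Hill equation to give AC50. Reactions: 2 nM enzyme, 80 uM fluorogenic alpha-galactoside, pH 4.5 citric acid buffer, 20 min, room temperature.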

[16] = molecular target: alpha-glucosidase (Oryza sativa, rice) (UniProt Q653V4); assay: Counterscreen for Glucocerebrosidase Inhibitors: qHTS Assay for Rice alpha-Glucosidase at pH 5.0 (AID 997);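 further: 0% = full activity with enzyme and -100% = basal without enzyme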
In short: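 Rice alpha-glucosidase (4 nM final) with 400 uM 4-methylumbelliferyl-alpha-D-glucopyranoside in citrate buffer pH 5.0, 20 min at room temperature, stopped at pH 10; fluorescence 365/440 nm, compounds 0.7 nM–77 uM, AC50 from Hill fits.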

[17] = molecular target: Mitogen-activated protein kinase 10 (Mus musculus) (UniProt Q61831); assay: JNK3 AlphaScreen Assay (AID 530; active means well fitted curve in either direction with a large enough effect, not every such curve was filed as active;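 further: kinase came from lysate of stimulated human HepG2 cells; signal reports phosphorylation of biotinylated GST-cJun 1-79 at Ser73 with 10 µM ATP; on the % scale 0 is the no-effect control and ±100 the full control effect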)
In short: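 JNK3 came from HepG2 lysates pre-activated with IL-1beta and TNF-alpha and phosphorylated biotinylated GST-cJun (1-79) at 10 uM ATP, pH 7.6, room temperature. Compounds were titrated. AlphaScreen signal used anti-phospho-cJun (Ser73) antibody.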

[18] = molecular target: Cytochrome P450 2C9 (Homo sapiens) (UniProt P11712); assay: qHTS Assay for Inhibitors and Substrates of Cytochrome P450 2C9 (AID 883); further: nearly all actives have a fitted effect of over 60% in size; further: potency means the concentration at half of the fitted maximal effect
In short: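 A luminogenic readout tracked human CYP2C9 (10nM) converting deoxyluciferin (100uM, at KM) in 25mM KPO4 during 60 min at 37C with regenerated NADPH. Values normalized to 57uM sulphaphenazole as complete inhibition.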

[19] = molecular target: Cytochrome P450 3A4 (Homo sapiens) (UniProt P08684); assay: qHTS Assay for Inhibitors and Substrates of Cytochrome P450 3A4 (AID 884); further: potency means the concentration at half of the fitted maximal effect; nearly all actives have a fitted effect of over 50% in size
In short: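 20 nM human CYP3A4 with 25 uM Luciferin-PPXE (at KM) in 200 mM KPO4, preincubated 10 min with compound; NADPH regeneration started a 60 min RT reaction. Luciferin detected by luminescence, normalized to 57 uM ketoconazole as full inhibition.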

[20] = qHTS Assay for Identification of Small Molecule Antagonists for NFkB Signaling Pathway (AID 895; active means well fitted inhibition curve with a large enough effect in the signal ratio, with a control signal flat, not every such curve was filed as active; the % refers to the signal ratio; further: potency means the concentration at half of the fitted maximal effect)
In short: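 NFkB-bla ME-180 cervical carcinoma cells with beta-lactamase reporter under NFkB response element; compounds added, then TNF alpha at 10 pM final (EC50), 5 h at 37 C. LiveBLAzer substrate 2 h, room temperature; emission 460/530 nm at 405 nm excitation.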

[21] = molecular target: Cytochrome P450 2C19 (Homo sapiens) (UniProt P33261); assay: qHTS Assay for Inhibitors and Substrates of Cytochrome P450 2C19 (AID 899); further: potency means the concentration at half of the fitted maximal effect; nearly all actives have a fitted effect of over 60% in size
In short: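 NADPH-dependent conversion of Luciferin-H EGE (10uM, at KM) by 5nM enzyme in 50mM KPO4, 60 min at 37C following 10 min compound preincubation. Stopped with luciferin detection buffer; luminescence read after 20 min.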

[22] = molecular target: Pyruvate kinase PKM (Homo sapiens) (UniProt P14618); assay: qHTS Assay for Activators of Human Muscle Pyruvate Kinase (AID 954; active means well fitted curve in the direction sought with a large enough effect, not every such curve was filed as active;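 further: 0% = uninhibited enzyme and -100% = no enzyme or full thiadiazolimine inhibition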)
In short: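 Reaction: 0.1 nM purified PKM2 with 0.5 mM phosphoenolpyruvate and 0.1 mM ADP, room temperature, 1 h. Readout: luciferase-based ATP luminescence after stop reagent. Activators judged against a 0.3 nM enzyme column.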

[23] = molecular target: Tumor susceptibility gene 101 protein (Homo sapiens) (UniProt Q99816); assay: qHTS Assay for Iinhibitors of HIV-1 Budding by Blocking the Interaction of PTAP/TSG101: Hit Validation (AID 651600); further: potency means the concentration at half of the fitted maximal effect; nearly all actives have a fitted effect of over 70% in size
In short: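 Fluorescence polarization binding assay: Tsg101 binding domain (10 uM) mixed with compounds and FITC-labeled PTAP peptide (50 nM) in HEPES pH 7.5, 0.15 M NaCl, 0.01% Tween 20, EDTA, TCEP; 20 min at r.t.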

[24] = qHTS Assay for Identification of Small Molecule Agonists for NFkB Signaling Pathway (AID 928; calls by dose curve); conditions: NFkB beta-lactamase reporter cells, blue/green ratio
In short: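 ME-180 NFkB-bla cells carry a beta-lactamase reporter under an NFkB response element. Compound plus 10 pM TNF alpha (final) was applied for 5 hrs at 37 C. After 2 hrs with LiveBLAzer substrate, 460/530 nm emission was read at 405 nm excitation.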

[25] = molecular target: Pyruvate kinase (Leishmania mexicana) (UniProt Q27686); assay: qHTS Validation Assay for Activators of Leishmania Mexicana Pyruvate Kinase (AID 959)
In short: as §1

[26] = molecular target: Muscarinic acetylcholine receptor M1 (Rattus norvegicus) (UniProt P08482); assay: qHTS Assay for Antagonists of Acetylcholine Muscarinic M1 Receptor: Kinetic Measurement of Intracellular Calcium Response (AID 943);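 further: Fluo-4 calcium signal as peak divided by basal fluorescence over 4 min; nearly all actives have a fitted effect of over 75% in size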
In short: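 Intracellular calcium flux, recorded with Fluo-4 in a kinetic plate reader, served as signal; the response to carbachol at EC80 (100 nM final) was taken as maximal over minimal fluorescence after a 10 min compound pre-incubation in rat M1-CHO cells.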

Chain of Cytochrome P450 3A4 (Homo sapiens) (P08684 whole entry, looked up): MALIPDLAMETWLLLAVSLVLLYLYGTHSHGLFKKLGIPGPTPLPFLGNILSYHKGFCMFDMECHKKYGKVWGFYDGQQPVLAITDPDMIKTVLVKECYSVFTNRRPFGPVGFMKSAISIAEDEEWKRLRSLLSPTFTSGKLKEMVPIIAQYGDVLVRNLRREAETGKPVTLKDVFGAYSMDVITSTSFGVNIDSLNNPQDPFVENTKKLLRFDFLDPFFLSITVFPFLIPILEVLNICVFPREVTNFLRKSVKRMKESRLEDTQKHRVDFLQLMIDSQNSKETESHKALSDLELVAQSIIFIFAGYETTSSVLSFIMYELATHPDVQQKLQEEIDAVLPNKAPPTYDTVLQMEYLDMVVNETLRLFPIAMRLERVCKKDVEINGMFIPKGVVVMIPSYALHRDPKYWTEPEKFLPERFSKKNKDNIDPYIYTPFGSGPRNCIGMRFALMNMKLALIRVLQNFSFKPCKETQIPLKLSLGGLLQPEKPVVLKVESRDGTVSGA
Chain of 3',5'-cyclic-AMP phosphodiesterase 4B (Homo sapiens) (Q07343 whole entry, looked up): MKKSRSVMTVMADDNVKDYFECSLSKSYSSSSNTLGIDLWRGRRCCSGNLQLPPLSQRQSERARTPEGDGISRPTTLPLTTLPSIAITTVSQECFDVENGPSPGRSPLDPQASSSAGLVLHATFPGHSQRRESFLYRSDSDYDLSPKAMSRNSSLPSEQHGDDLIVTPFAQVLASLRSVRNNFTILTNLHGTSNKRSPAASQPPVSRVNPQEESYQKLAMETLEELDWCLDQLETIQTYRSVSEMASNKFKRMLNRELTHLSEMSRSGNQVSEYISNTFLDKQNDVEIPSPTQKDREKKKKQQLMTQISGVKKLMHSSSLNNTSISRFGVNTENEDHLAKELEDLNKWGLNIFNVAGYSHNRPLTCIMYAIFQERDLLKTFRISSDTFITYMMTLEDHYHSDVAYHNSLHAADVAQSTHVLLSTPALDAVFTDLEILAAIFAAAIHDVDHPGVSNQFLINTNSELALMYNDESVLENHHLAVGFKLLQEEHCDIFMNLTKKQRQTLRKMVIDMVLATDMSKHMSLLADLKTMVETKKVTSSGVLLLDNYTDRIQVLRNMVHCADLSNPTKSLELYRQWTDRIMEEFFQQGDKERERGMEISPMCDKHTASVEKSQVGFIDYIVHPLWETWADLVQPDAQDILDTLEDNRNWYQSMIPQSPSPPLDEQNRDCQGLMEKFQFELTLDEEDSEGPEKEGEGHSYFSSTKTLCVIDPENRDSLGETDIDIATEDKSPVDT
Chain of Pyruvate kinase (Leishmania mexicana) (Q27686 2-499 E452W): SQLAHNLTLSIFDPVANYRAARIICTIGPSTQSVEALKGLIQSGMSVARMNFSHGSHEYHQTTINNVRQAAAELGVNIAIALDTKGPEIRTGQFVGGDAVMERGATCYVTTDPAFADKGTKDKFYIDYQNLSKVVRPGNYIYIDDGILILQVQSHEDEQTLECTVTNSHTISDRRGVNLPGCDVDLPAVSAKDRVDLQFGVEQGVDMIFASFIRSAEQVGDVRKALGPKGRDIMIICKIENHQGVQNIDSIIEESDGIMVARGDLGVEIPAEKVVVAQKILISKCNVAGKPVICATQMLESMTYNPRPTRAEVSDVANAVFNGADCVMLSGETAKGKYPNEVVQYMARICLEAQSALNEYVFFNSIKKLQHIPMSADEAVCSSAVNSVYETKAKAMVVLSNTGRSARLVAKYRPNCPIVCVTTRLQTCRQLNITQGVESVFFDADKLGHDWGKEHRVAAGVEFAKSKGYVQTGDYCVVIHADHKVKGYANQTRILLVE
Chain of Guanine nucleotide-binding protein G(i) subunit alpha-1 (Homo sapiens) (P63096 whole entry, looked up): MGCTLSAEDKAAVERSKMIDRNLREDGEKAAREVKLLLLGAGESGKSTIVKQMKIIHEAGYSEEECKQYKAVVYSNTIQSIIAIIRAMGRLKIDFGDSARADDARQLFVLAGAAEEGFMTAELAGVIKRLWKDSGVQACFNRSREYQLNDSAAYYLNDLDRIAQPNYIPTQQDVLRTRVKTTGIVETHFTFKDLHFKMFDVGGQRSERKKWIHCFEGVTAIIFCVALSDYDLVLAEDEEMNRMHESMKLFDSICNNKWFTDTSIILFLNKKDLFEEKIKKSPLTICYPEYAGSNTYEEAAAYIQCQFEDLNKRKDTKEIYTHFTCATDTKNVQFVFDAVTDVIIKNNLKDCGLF
Chain of Glucocorticoid receptor (Homo sapiens) (P04150 whole entry, looked up, the tested form may be a part): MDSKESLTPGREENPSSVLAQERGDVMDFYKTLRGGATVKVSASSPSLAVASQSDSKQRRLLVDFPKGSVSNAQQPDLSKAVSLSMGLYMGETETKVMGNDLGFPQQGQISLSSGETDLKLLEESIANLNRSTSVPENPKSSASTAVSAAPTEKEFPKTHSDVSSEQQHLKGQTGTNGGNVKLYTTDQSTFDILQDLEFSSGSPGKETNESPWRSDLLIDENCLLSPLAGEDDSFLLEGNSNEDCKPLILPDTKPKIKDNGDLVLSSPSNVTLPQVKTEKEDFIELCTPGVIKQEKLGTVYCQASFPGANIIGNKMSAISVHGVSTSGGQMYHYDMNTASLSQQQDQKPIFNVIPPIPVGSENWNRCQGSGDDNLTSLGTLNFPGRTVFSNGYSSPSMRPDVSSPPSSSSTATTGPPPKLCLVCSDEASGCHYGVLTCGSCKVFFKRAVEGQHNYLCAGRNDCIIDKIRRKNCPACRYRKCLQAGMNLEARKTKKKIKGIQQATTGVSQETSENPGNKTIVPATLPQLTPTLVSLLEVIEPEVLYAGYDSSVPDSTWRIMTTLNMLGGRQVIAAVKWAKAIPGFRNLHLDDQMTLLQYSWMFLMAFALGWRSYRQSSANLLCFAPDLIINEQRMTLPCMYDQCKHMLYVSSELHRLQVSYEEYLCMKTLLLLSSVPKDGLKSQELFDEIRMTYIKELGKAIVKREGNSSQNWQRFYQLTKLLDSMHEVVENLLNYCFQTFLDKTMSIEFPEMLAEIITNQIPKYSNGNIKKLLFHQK
Chain of Pyruvate kinase PKM (Homo sapiens) (P14618 whole entry, looked up): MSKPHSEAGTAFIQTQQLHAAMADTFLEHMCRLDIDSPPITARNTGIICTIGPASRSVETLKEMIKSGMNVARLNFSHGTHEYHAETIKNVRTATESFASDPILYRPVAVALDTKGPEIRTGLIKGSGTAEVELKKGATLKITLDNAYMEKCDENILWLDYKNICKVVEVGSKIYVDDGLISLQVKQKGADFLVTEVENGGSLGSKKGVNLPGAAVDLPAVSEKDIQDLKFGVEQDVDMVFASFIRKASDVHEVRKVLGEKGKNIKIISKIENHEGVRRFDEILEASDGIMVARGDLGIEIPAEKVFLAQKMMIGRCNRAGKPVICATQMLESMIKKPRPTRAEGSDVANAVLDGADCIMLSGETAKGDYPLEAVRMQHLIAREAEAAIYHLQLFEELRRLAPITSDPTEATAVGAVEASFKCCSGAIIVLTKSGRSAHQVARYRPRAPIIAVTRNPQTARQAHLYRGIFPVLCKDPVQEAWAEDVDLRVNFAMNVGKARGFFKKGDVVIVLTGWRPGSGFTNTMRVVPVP
Chain of Alpha-galactosidase A (Homo sapiens) (P06280 whole entry, looked up): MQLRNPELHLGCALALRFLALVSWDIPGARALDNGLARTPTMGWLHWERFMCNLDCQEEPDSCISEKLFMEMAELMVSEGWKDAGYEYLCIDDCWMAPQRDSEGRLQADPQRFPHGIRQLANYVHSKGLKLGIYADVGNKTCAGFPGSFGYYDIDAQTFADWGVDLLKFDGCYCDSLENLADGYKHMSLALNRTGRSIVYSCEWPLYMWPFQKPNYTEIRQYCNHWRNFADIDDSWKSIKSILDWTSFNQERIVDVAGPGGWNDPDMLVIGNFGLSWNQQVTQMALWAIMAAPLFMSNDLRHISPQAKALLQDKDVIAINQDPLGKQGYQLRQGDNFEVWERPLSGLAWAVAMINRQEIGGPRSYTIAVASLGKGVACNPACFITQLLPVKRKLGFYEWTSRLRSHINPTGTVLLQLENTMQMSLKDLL
Chain of Cytochrome P450 1A2 (Homo sapiens) (P05177 whole entry, looked up): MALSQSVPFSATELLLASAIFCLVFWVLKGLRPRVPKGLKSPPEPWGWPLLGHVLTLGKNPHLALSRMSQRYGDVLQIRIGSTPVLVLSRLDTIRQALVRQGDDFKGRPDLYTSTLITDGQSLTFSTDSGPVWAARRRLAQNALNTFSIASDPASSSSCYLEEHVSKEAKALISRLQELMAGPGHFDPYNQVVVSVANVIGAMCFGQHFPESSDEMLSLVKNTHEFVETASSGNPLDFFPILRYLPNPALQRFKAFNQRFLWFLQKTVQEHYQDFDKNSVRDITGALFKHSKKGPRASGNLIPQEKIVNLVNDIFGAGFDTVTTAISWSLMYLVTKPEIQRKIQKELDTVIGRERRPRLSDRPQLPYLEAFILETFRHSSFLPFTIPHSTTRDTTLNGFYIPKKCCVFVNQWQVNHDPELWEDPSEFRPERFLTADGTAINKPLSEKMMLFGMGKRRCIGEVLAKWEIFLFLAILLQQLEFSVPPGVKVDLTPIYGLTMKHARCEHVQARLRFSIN
Chain of Cytochrome P450 2C9 (Homo sapiens) (P11712 whole entry, looked up): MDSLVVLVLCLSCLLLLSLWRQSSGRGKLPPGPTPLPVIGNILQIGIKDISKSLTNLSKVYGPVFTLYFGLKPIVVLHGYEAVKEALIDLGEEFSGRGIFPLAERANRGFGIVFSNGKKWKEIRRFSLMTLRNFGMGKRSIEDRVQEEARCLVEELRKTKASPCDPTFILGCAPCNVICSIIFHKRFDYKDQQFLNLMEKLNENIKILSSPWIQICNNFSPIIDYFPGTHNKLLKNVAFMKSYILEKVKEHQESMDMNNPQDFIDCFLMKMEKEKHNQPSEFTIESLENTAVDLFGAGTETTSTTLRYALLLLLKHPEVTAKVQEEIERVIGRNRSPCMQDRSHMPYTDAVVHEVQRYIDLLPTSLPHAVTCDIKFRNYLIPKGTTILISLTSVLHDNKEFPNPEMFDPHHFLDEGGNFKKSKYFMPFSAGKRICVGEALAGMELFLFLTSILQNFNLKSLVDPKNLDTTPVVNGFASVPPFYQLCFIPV

CN(C)c1ccc(-c2nn3c(-c4ccc(Cl)cc4)nnc3s2)cc1
active: Potency [3] 10 µM
inactive: activity change, negative = inhibition [1] 21.4% | Potency [2] > 20.6 µM

CNC(=O)[C@@H]1O[C@@H](n2cnc3c(NCc4cccc(I)c4)ncnc32)[C@H](O)[C@@H]1O
inactive: Potency [4] | activity change, negative = inhibition [5] 9.56% [at 38 µM] | activity, negative = inhibition [6] -11.2% [at 38 µM] | Potency [2] > 46 µM | Potency [7] > 46 µM | Potency [8] | outcome [9] | Potency [10] | Potency [11] | Potency [12] | Potency [13] | Potency [14] | outcome [15] | outcome [16]

C#CCN1C(C)=C(C(=O)OC)[C@@H](c2cccc([N+](=O)[O-])c2)C(C(=O)OCC)=C1C
inactive: activity, negative = inhibition [6] -3.77% [at 38 µM] | Potency [2] > 46 µM | Potency [7] > 46 µM | Potency [17] | Potency [8] | outcome [9] | Potency [10] | Potency [11] | Potency [13] | outcome [22] | outcome [15] | outcome [16]
active: Potency [4] 12.6 µM | Potency [18] 0.316 µM | Potency [19] 3.16 µM | Potency [20] 3.55 µM | Potency [21] 5.01 µM

CCN1CC=C2C(C#N)=C(N)C(C#N)(C#N)[C@H](c3cccc(OC)c3OC)[C@H]2C1
inactive: activity change, negative = inhibition [1] 9.63% | Potency [2] > 20.6 µM
active: Potency [23] 29.1 µM

COc1ccc(NC(=O)/C=C\c2ccc(Cl)cc2)cc1
inactive: activity change, negative = inhibition [5] -10.1% [at 38 µM] | Potency [2] > 46 µM | Potency [7] > 46 µM | Potency [8] | outcome [9] | Potency [18] | Potency [10] | outcome [22] | Potency [25] | outcome [15] | outcome [16]
active: Potency [4] 5.01 µM | Potency [19] 25.1 µM | Potency [21] 3.98 µM | Potency [11] 0.316 µM | Potency [24] 1.41 µM | Potency [13] 10 µM | Potency [14] 15.8 µM

Cc1cc(C)c(/C=C2/C(=O)Nc3ccccc32)[nH]1
active: Potency [4] 0.794 µM
inactive: activity, negative = inhibition [6] -25.4% [at 38 µM] | Potency [8] | outcome [9] | Potency [11] | Potency [26] | Potency [13] | outcome [22] | outcome [15] | outcome [16]

CCOC(=O)NC(Nc1sc2c(c1C(=O)OC)CCN(C)C2)(C(F)(F)F)C(F)(F)F
inactive: activity change, negative = inhibition [1] 12.1% | Potency [2] > 20.6 µM | activation [3] 6.5%

CCOCCSc1nc2c(c(=O)[nH]c(=O)n2C)n1CCCc1ccccc1
inactive: activity change, negative = inhibition [1] 3.98% | Potency [2] > 20.6 µM | activation [3] 6%

Reference: PubChem BioAssay (NCATS)
